Data published in ChEMBL document CHEMBL3988442, “University of Dundee, Small-Polar-MMV Screening Library” (2021).

Assays:
[1] = target: T1, Aspartate--tRNA(Asp/Asn) ligase (Mycobacterium tuberculosis (strain ATCC 25618 / H37Rv)) (UniProt P9WFW3); experiment: Assay for Asp RNA synthetase-1 from Mycobacterium tuberculosis; type: functional; design: scale not given: direction of the effect not stated beside the values; settings: 30 µM; further: in the data most compounds retested in dose-response had high values
T1 sequence (whole entry): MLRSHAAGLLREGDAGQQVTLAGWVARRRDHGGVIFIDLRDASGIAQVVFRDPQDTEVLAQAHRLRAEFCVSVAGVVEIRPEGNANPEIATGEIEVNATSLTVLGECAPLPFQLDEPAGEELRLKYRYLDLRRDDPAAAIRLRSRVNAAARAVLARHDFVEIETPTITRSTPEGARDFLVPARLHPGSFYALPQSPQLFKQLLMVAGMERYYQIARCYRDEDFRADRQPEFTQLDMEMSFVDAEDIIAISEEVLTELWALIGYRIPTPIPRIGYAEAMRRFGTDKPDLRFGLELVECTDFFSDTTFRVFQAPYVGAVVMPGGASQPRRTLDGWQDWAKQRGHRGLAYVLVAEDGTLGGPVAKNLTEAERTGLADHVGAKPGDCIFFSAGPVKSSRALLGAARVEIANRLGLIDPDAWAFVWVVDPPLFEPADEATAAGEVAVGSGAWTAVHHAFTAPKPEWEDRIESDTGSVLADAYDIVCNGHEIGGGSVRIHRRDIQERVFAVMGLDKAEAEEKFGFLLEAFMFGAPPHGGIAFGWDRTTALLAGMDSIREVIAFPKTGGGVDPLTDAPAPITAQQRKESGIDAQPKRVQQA

[2] = target: Shiga toxin 2 (Escherichia coli O157:H7) (UniProt P09385+P09386); experiment: E. coli 0.157:H7 Shiga Toxin SOP - stx2 screening assay; type: functional; design: scale not given: direction of the effect not stated beside the values; settings: 30 µM

| SMILES | Percent Effect [1] [%] | Percent Effect [2] [%] |
| --- | --- | --- |
| CN1CCN(C2CCN(CC(=O)NCC(F)(F)F)CC2)C1=O | -5.68 | -21 |
| COc1cccc(N2CCN(CCC(=O)NC3CCCC3)CC2)c1 | 1.95 | -41.4 |
| CC(=O)Nc1ncc(S(=O)(=O)Nc2ccc(F)cc2)s1 | 2 | -10.2 |
| O=c1c2cnc(N3CCCCC3)nc2ccn1-c1ccccc1 | -0.697 | -17.9 |
| COCC(=O)N1CCC(c2noc3nc(C)cc(C(F)(F)F)c23)CC1 | 3.71 | -10.9 |
| CCc1nccn1C1CCCN(C(=O)c2cnn(C)c2C2CC2)C1 (configuration not stated) | -4.23 | 21.1 |
| CCNc1cc2c(nn1)CCN(C(=O)c1ccnc(N(C)C)c1)C2 | 0.611 | 3.23 |
| COC(=O)c1cccc(C(=O)N2CCN(c3ccccc3F)CC2)n1 | -0.801 | -16.2 |
| COc1c(CNC2CCN(c3ncccn3)CC2)c(C(C)C)nn1C | -2.81 | 30.1 |
| Cn1cnnc1S(=O)(=O)C1CCN(S(=O)(=O)C2CC2)CC1 | -0.604 | -7.38 |
| NC(=O)C(CNC(=O)Cc1ccc(F)cc1)Cc1ccc(F)cc1 (configuration not stated) | -1.56 | -30.7 |
| CCS(=O)(=O)N1C[C@H]2CCC[C@@]2(COc2ccccn2)C1 | 3.6 | 2.64 |
| NC(=O)c1ccc(NC(=O)CCN2CCCC(N3CCCC3)C2)cc1 (configuration not stated) | -4.91 | 24.7 |
| c1ccc(-c2ccc3nc(C4CCN(CC5CC5)CC4)nn3c2)cc1 | 1.41 | -51.6 |
| CCCOc1cc(C)ccc1NC(=O)NCCC(=O)N(C)C | 2.21 | -4.42 |
| CN(C)C(=O)CO[C@H]1CN(Cc2ccc(F)cc2)[C@@H]2CCCO[C@H]12 | 5.68 | -22 |
| Cn1cnc(S(=O)(=O)NCCCN2CCCCCC2)c1Cl | 1.4 | 18.1 |
| O=C1CC(c2ccncc2)C2(CCN(CCO)CC2)N1 (configuration not stated) | -1.48 | -4.07 |
| O=C(NCc1ccc(F)cc1)N1CCC(C2OCCO2)CC1 | 3.59 | 1.94 |
| O=C(NCC(O)c1ccc(F)c(F)c1)c1cccnc1OCC(F)(F)F (configuration not stated) | -1.66 | -9.04 |
| Cc1cnn(CCC(=O)N2CCCN(c3ncccc3C#N)CC2)c1 | -6.54 | -34.1 |
| COc1ccc(C(C)N2CCN(Cc3nccn3C)CC2)cc1Cl (configuration not stated) | -0.0303 | 16 |
| Cc1ccc(NC2CCN(C(=O)c3cccc4ncccc34)CC2)nn1 | 3.98 | -2.02 |

| SMILES | Percent Effect [1] [%] | Percent Effect [2] [%] |
| --- | --- | --- |
| c1ccc(-n2ncc(CNC3CCc4ncnn4C3)n2)cc1 (configuration not stated) | 1.39 | -16.9 |
| COc1ccc(-n2ccc(C(=O)N3CCC(C(N)=O)C3)n2)cc1 (configuration not stated) | 1.17 | 19.6 |
| COc1ccccc1OCc1cc(C(=O)N2CC(O)C2)n[nH]1 | 2.09 | 1.76 |
| CC(c1cccc(S(N)(=O)=O)c1)N(C)CCc1ccccc1 (configuration not stated) | 5.72 | -26.2 |
| O=C(c1ccco1)N1C[C@@H]2OCCN(CCN3CCCC3)[C@@H]2C1 | 7.66 | -2.25 |
| COCCN(C)C(=O)c1ccc(OC)cc1O | 0.638 | -28.1 |
| CCOC(=O)[C@]12CCCN(Cc3nccs3)C[C@H]1CN(C(C)=O)C2 | 2.52 | -5.93 |
| CC(C)c1cc(NC(=O)CN2CCc3cncnc3C2)on1 | 2.37 | 5.67 |
| CC[C@@]1(O)CCN(C(=O)c2ccsc2)C[C@H]1O | -4.99 | -16.9 |
| Cc1cc(C)n(CC2CCCN2CCS(=O)(=O)c2ccccc2)n1 (configuration not stated) | -0.833 | -9.51 |
| CC(=O)Nc1ccc(S(=O)(=O)NC(=O)CCC2CCCO2)cc1 (configuration not stated) | 2.52 | -2.77 |
| COCc1ccccc1NC(=O)[C@@H]1CCCN1C(=O)c1ccco1 | -0.557 | -2.06 |
| C[C@@H]1CN(C2(C(=O)N3CCOCC3)Cc3ccccc3C2)C[C@H](C)O1 | 0.585 | -11.4 |
| CCc1nnc2n1CCN(Cc1csc(-c3cnn(C)c3)n1)C2 | 6.46 | -29.4 |
| CCN1CCN(c2ccc(F)cc2C(C)NCc2ccncc2)CC1 (configuration not stated) | -0.494 | 14.3 |
| CC(NC(=O)COc1nc(C(C)(C)C)no1)c1ccco1 (configuration not stated) | -2.04 | 16.4 |
| Cc1cccnc1C(=O)N1CCCC(c2[nH]ncc2S(C)(=O)=O)C1 (configuration not stated) | 3.25 | 15.7 |
| CC(=O)N1CCC(c2ccnc(Nc3cncnc3)n2)C1 (configuration not stated) | -0.956 | -11.8 |
| Cc1cccc(OCCC(=O)N2CCCN(CC(N)=O)CC2)c1C | -0.457 | 1.67 |
| CCN1CC(C(=O)N2CCC(Oc3ccccc3C)CC2)CC1=O (configuration not stated) | -1.25 | -32.1 |
| Cn1cnc2c1CCN(Cc1nc(Cc3ccccc3)no1)C2 | -1.94 | 15.1 |
| Cc1nnc2n1CCN(Cc1csc(Cc3ccccc3)n1)C2 | -4.28 | 1.17 |
| CCc1n[nH]c(C2CN(C(=O)c3csnn3)CCO2)n1 (configuration not stated) | 1.53 | 10.6 |
